FLuc counter: qHTS profiling assay for firefly luciferase inhibitor/activator using purifed enzyme and Km concentrations of substrates (counterscreen for miR-21 project). purified FLuc, Km substrates, luminescence inhibition. 6.9% of 360,000 active. Potency, µM (titrated, usually from 57.5 µM), for inactives: top-dose activity change, negative = inhibition, actives largely listed as inhibitors. Luciferin 4-monooxygenase (Photinus pyralis), P08659;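 further: plate controls were vehicle for no effect and reference inhibitor for full effect; nearly all actives have a fitted effect of over 55% in size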
Target sequence (P08659 whole entry, looked up): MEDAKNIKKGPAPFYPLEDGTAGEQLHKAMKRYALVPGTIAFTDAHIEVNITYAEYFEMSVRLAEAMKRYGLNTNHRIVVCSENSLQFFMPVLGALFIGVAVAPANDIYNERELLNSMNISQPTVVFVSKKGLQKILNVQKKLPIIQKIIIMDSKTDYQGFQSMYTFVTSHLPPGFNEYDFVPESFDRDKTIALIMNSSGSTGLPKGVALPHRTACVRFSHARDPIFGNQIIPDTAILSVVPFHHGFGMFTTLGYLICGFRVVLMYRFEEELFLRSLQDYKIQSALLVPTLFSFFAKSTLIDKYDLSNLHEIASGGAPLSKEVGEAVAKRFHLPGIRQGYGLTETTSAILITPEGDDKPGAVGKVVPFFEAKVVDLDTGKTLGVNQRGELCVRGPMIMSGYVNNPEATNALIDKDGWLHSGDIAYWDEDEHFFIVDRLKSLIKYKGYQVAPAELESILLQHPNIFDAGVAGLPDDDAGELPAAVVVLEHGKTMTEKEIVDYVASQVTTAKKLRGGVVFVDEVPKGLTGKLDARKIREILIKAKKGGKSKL
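Purified P. pyralis luciferase (10nM final) with 10uM D-luciferin and 10uM ATP (Km levels) in 50mM Tris acetate pH 7.5, 10mM Mg acetate, 0.01% Tween-20, 0.05% BSA; qHTS 6-point titration, ~60 µM downward; luminescence read.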
Rab9 prom act: qHTS Assay for Rab9 Promoter Activators; Huh7 Rab9 promoter-luciferase reporter, luminescence, 24 h; Potency, µM (highest dose often 9.22 µM), for the others: top-dose activation, negative = inhibition, actives largely listed as activators; 2.8% of 320,000 active; further: % of control where 0% means no effect; nearly all actives have a fitted effect of over 60% in size
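Using Huh7 cells stably transfected with Rab9 promoter–luciferase, compounds were incubated 24 h at 37 °C, 5% CO2; luciferase luminescence was read 10 min after reagent addition.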
KinaseGlo FLuc: Counterscreen for Luciferase (Kinase-Glo TM) Inhibition. Luciferin 4-monooxygenase (Photuris pensylvanica), Q27757. Kinase-Glo luciferase, ATP luminescence, 8 min. Potency, µM (series often up to 38.3 µM), for inactives: at the top dose activity change, negative = inhibition, hits mostly inhibitors. 0.28% of 200,000 active. AID 1379, 2008; further: on the % scale 0 is the no-effect control and ±100 the full control effect; nearly all actives have a fitted effect of over 60% in size
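Light output from Kinase-Glo luciferase with luciferin and 10 uM ATP in 50 mM imidazole pH 7.2, KCl, MgCl2, Tween 20, BSA; compound pin-delivered, 8-min ambient incubation, then luminescence read.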
SMN2 splice up: qHTS Assay for Enhancers of SMN2 Splice Variant Expression | HEK293 SMN2-luciferase splicing reporter, luminescence, 30-36 h | Potency, µM (titrated, usually from 46.1 µM), for inactives: at the highest dose activity change, positive = activation, usual class: activators | 2.8% of 210,000 active; further: % of control where 0% means no effect; nearly all actives have a fitted effect of over 55% in size
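HEK293 cells carry an SMN2 minigene-luciferase reporter in which exon 7 inclusion puts luciferase in frame. Cells were seeded at 2000 cells/well, attached for 10-12 hours, then exposed to compounds for 30-36 hours at 37C before ONE-Glo luminescence.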
NPC1 prom act: qHTS Assay for NPC1 Promoter Activators; Huh7 NPC1 promoter luciferase reporter, 24 h; Potency, µM (doses to about 9.22 µM), for inactives: top-dose activation, most hits filed as activators; 2.4% of 320,000 active; AID 485313, 2010; further: % of control where 0% means no effect; nearly all actives have a fitted effect of over 60% in size
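Stable NPC1-promoter luciferase Huh7 line; cpd (DMSO) 24 h, 37 °C, 5% CO2; Amplite luciferase reagent 10 min RT; luminescence readout. qHTS format.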
Numbers without * were called inactive; ? = inconclusive; . = not tested or not shown. An excerpt weighted towards active compounds, which were near 7.3% of everything screened. The call rests on the fitted dose curve; in most records, active means well fitted curve in the direction sought with a large enough effect; inconclusive means small, poorly fitted or top-dose-only effect, or another doubt; inactive means no such curve, though single readings can be large; an effect the other way counts as inactive or inconclusive. Potency means the concentration at half of the fitted maximal effect.

SMILES | FLuc counter | Rab9 prom act | KinaseGlo FLuc | SMN2 splice up | NPC1 prom act
N#Cc1ccc(OCC(=O)NC2=NCCS2)cc1 | -17.0% | 23.1% | 2.7% | 6.7% | 17.6%
O=C(/C=C/c1cccs1)N1CCN(c2ccccc2F)CC1 | -13.4% | -4.1% | -3.9% | 10.0% | -2.8%
Nc1ccc2nc(-c3ccccn3)[nH]c2c1 | 13.5µM* | ? | 11.2µM* | 15.8µM* | ?
CC(=O)COc1ccc2c3c(c(=O)oc2c1)CCCC3 | -1.5% | -2.5% | -5.6% | -19.2% | 3.1%
Cc1cccc(-c2cc3nc(C)c(C)c(NCCCn4ccnc4)n3n2)c1 | 15.1µM* | 0.9% | . | . | 3.0%
CC/C=C\C/C=C\C/C=C\C/C=C\C/C=C\C/C=C\CCC(=O)NCCO | . | . | 0.2% | 2.5% | .
O=C(O)c1ccc(Cl)cc1Cl | . | . | . | -2.3% | .
CCCOc1ccc(C(=O)Nc2nonc2-c2ccc(OCC)cc2)cc1 | -9.5% | . | . | 3.3% | .
COc1cc(/C=C2/C(=N)N3C(c4ccccc4)=CSC3=NC2=O)ccc1OCC(=O)O | 26.9µM* | 1.3% | . | . | 8.9%
O=c1oc2cc(O)ccc2cc1-c1ccc2c(c1)OCCO2 | . | . | -3.5% | 17.8µM* | .
O=C(CSc1nnc(-c2ccc(F)cc2)o1)N1CCCc2ccccc21 | ? | . | . | -6.5% | .
S=c1[nH]ncn1/N=C/c1ccc(N2CCOCC2)cc1 | 7.57µM* | 4.47µM* | -7.8% | 12.6µM* | 3.98µM*
O=C(Oc1ccccc1F)c1nc(SCc2ccc(F)cc2)ncc1Cl | -3.3% | . | . | 8.2% | .
COc1ccc(Nc2cc(C)c3ccc(O)cc3n2)cc1 | 23.9µM* | -3.3% | . | . | 4.8%
Cc1ccc(C(=O)Nc2ccc3c(c2)OCCO3)cc1 | 0.426µM* | 0.316µM* | . | . | 0.282µM*
COc1cc(CCC(=O)NCc2ccc3c(c2)CCN3C(=O)c2cccc(C)c2)cc(OC)c1OC | -10.9% | . | . | . | .
COc1ccc(NC(=O)CC2C(=O)N(c3cccc(C)c3)C(=O)N2Cc2cccnc2)cc1 (configuration not stated) | 2.4% | . | . | . | .
Cc1ccc(C)c(-n2[nH]c3c4c(ccc3c2=O)C(=O)c2ccccc2C4=O)c1 | 15.1µM* | 6.8% | -7.3% | -21.4% | 1.1%
CCCCC(=O)Nc1ccc(C(=O)OCc2cc(=O)n3nc(C4CC4)sc3n2)cc1 | -2.9% | . | . | . | .
COc1ccc(-c2cc(C(=O)N3CCN(c4ccccc4O)CC3)c3ccccc3n2)cc1OC | 9.53µM* | -1.7% | . | . | 21.0%
CC1CCN(C(=O)COC(=O)c2n[nH]c3ccccc23)CC1 | ? | 3.16µM* | 0.4% | ? | 3.55µM*
CCN1CCN(c2ccc(NC(=O)c3ccco3)cc2)CC1 | 26.9µM* | ? | . | . | ?
COc1ccc(-n2c(C)cc(/C=C3\C(=O)NN(c4ccccc4)C3=O)c2C)cc1 | 2.69µM* | 26.8% | -0.4% | ? | ?
COc1cccc(COC(=O)c2ccc(-c3nnn(Cc4ccccc4)n3)cc2)c1 | -6.0% | . | . | 7.0% | .
O=C(/C=C/c1ccccc1)N1CCCN(C(=O)/C=C/c2ccccc2)CC1 | ? | 5.0% | -1.0% | -9.2% | 8.2%
SMILES | FLuc counter | Rab9 prom act | KinaseGlo FLuc | SMN2 splice up | NPC1 prom act
CSc1ccc(CCNC(=O)c2c(C)oc3ncn(C)c(=O)c23)cc1 | -1.9% | . | . | . | .
CCn1c(=O)cc(SCC(=O)N2CCN(C(=O)c3ccco3)CC2)c2ccccc21 | -1.8% | -2.1% | -4.2% | ? | -2.1%
COC(=O)[C@@H]1C=C[C@H](C)[C@H](CCOc2ccccc2)O1 | . | . | -1.3% | 12.5% | .
COc1ccc(/C=N/NC(=S)Nc2ccccc2)cc1 | 10.7µM* | 3.98µM* | -3.9% | 10µM* | ?
COc1cc(/C=C2\Oc3cc(O)ccc3C2=O)ccc1O | 8.49µM* | 3.98µM* | . | . | 3.16µM*
Cc1cc(NC(=O)c2ccc(F)cc2)no1 | 16.9µM* | ? | . | . | ?
CCOc1ccc(-n2c(SCC(=O)Nc3cccc(Cl)c3)nc3c(oc4ccccc43)c2=O)cc1 | -1.6% | . | . | -6.3% | .
COc1cccc(-n2c(=O)c3sc4ccccc4c3n(CC(=O)Nc3ccc(F)cc3F)c2=O)c1 | 0.3% | . | . | -8.6% | .
